The target of this assay is Solute carrier family 2, facilitated glucose transporter member 1 (Homo sapiens) (UniProt P11166). Briefly: ST_JUDE_LEISH: Cytotoxicity at 2uM final concentration against transgenic Leishmania Mexicana promastigotes LmGLUT1 that are glucose transport deficient and complemented with the human glucose transporter GLUT1. Activity is measured by DNA content using SYBR green in vitro. Type of assay: functional.
Solute carrier family 2, facilitated glucose transporter member 1 (Homo sapiens), sequence (P11166 whole entry): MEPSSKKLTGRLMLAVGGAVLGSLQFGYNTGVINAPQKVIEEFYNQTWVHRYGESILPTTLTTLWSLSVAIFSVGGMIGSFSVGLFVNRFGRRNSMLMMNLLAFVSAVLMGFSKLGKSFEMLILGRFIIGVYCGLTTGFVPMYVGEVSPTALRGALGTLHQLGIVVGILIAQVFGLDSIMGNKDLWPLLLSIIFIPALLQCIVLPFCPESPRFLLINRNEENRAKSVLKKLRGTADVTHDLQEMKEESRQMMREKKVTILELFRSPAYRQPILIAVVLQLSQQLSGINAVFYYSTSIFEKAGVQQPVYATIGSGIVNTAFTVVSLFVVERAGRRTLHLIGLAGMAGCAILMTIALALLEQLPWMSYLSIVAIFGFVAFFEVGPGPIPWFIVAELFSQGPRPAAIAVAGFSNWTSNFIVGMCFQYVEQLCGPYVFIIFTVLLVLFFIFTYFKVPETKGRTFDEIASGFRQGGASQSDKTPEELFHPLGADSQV
With `CCOc1ccc(N2C(N)=NC(N)=NC2(C)C)cc1`, the inhibition stood at 4.38%.
In the case of `Cc1nc(C)n(CC(=O)Nc2cccc(-c3cccc(-c4nc5cc(C(F)(F)F)ccc5[nH]4)c3)c2)n1`, the inhibition came to 10.2%.
For the compound `CN(C)CCCNc1ncnc2c1[nH]c1ccc(Br)cc12`, the inhibition stood at 1.44%.
The value for `NS(=O)(=O)c1cccc(Nc2nc(N[C@@H]3CCNC3)nc3cc[nH]c(=O)c23)c1` was 4.84%; that for `N#Cc1ccc(-c2ccc(C(=O)Nc3ccc4c(c3)CCN(C3CCC3)CC4)nc2)cc1` was 3.57%.
Consider `Cc1csc(-c2nonc2NC(=O)COc2ccccc2C(C)C)n1`, for which the inhibition worked out at 2.07%.
For `CCO[C@H]1CN[C@H](C#Cc2cc3c(Nc4ccc(OCc5cccc(F)c5)c(Cl)c4)ncnc3s2)C1`, the inhibition came out at 0.74%.
On to `O=C(Cn1c(SCc2cccc(F)c2F)cc(=O)c2ccccc21)N(Cc1ccc(-c2ccc(C(F)(F)F)cc2)cc1)C1CCN(CCO)CC1`, for which the inhibition was -0.08%.
`CN(C(=O)c1nn(-c2ccccn2)c2nccc(-c3cccs3)c12)C1CCCCC1`: the inhibition was 5.01%.
Turning to `CC(Nc1nc(Nc2ccc(F)cc2)nc(SCC(N)=O)n1)c1ccccc1` (stereo not given), the inhibition turned out to be 0.82%.
For the compound `CC(C)c1sc(N2CCN(C)CC2)nc1C(=O)Nc1ccc(F)cc1C(F)(F)F`, the inhibition stood at 5.47%.
The value for `Cc1cnc(Nc2ccccc2)nc1N[C@@H](CCCN)C(=O)Nc1ccccc1` was -1.01%.
Consider `CC(C)(C)NS(=O)(=O)c1cc(C(=O)N2CCC(CCN3CCC(O)(c4cccc(C(F)(F)F)c4)CC3)(c3cccc(F)c3)CC2)c(Cl)cc1F`, for which the inhibition turned out to be 1.73%.
For the compound `O=C(Nc1ccc(Cl)c(Cl)c1)N1CCC(NCc2cccc([N+](=O)[O-])c2)CC1`, the inhibition came out at 4.54%.
Under `COc1cccc(C=NN=c2cc(C)[nH]c3ccccc23)c1` stands 3.57%.

Source of the values: ChEMBL document CHEMBL3433997, “St. Jude Leishmania screening dataset” (2016).
